This is one part of a sample in which hits are shown more often than they occur.
CBX7 inh: inhibitors of human CBX7 binding to H3K27me3 peptide | AlphaScreen His6-CBX7 / biotin-H3K27me3 peptide binding; stronger effect = lower value | AID 1224903 | normalised signal (fraction of DMSO) (test concentration not listed) | hit rate 1.1% among 66,000 | O95931; in the data active = normalised signal below about 0.5
Target sequence (O95931 whole entry, looked up): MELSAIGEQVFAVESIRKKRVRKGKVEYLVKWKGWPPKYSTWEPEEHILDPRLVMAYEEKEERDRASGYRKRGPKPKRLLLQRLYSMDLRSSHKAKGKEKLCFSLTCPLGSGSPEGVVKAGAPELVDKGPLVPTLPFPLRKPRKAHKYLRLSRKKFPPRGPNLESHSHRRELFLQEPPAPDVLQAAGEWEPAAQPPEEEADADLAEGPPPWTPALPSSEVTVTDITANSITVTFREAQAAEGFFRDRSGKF
* hit, by the source's call.

SMILES	CBX7 inh
CCCn1cnc2cc(NCc3cccc(OC)c3OC)ccc21	0.67
COC(=O)c1c[nH]n2c(NC3CCCCCC3)c(-c3cccc(OC)c3)nc12	0.5*
Cc1c(C(=O)NCc2ccccc2)oc2ccc(S(=O)(=O)N3CCC4(CC3)OCCO4)cc12	0.98
Cc1cccc(OCCCC(=O)Nc2nc(-c3ccc(Br)cc3)cs2)c1	1.2
COc1ccc(-c2nnc(NC(=O)c3ccc(S(=O)(=O)N(C)Cc4ccccc4)cc3)o2)c(OC)c1	0.0014*
COc1ccc(-c2csc(Nc3cccc(C(=O)O)c3)n2)cc1	0.75
Cc1ccc(NC(=O)CN2C(=O)c3ccccc3Sc3ccc(C(=O)N4CCCC4)cc32)cc1C	1
CCc1nnc(NC(=O)c2ccc(S(=O)(=O)N(CC(C)C)CC(C)C)cc2)o1	0.1*
COc1ccc(-c2noc(-c3cc(-c4ccccc4)nc4ccccc34)n2)cc1	1.2
c1ccc(OCCCn2c(COc3ccccc3)nc3ccccc32)cc1	0.96
Cc1ccc2c(c1)c(=O)c(C(=O)c1ccccc1)cn2Cc1ccccc1	0.62
Brc1ccc(-c2nnc3ccc(Oc4ccccc4)nn23)cc1	0.97
N#Cc1nc(COc2ccc(F)cc2)oc1NCCc1ccccc1	0.56
O=C(CCCCCn1c(=O)[nH]c2ccsc2c1=O)NCCc1c[nH]c2ccccc12	0.97
CCCCCCCNC(=O)CC(C(=O)N1CCc2ccccc21)n1ccnc1 (stereo not given)	0.88
O=C(Nc1ccccc1C(=O)Nc1ccccn1)c1ccccc1	1
CC(C)(C)NC(=O)C1CCC(CNS(=O)(=O)c2cccc3cccnc23)CC1 (stereo not given)	1
Cc1nc2ccccn2c1-c1csc(Nc2ccc(Cl)cc2)n1	0.95
COc1ccc(CN2C(=O)c3cccnc3C2Nc2ccc(C)cc2)cc1 (stereo not given)	0.5
Fc1ccc(-c2cc(C(F)(F)F)n3ncnc3n2)cc1	0.47*
CC1CCCN(S(=O)(=O)c2ccc(C(=O)Nc3nc(-c4ccccn4)cs3)cc2)C1 (stereo not given)	0.22*
CCCC(=O)NC(c1ccc(OC)c(OC)c1)c1cc(Cl)c2cccnc2c1O (stereo not given)	0.41*
CCc1nnc(NC(=O)c2ccc(S(=O)(=O)N3CCC(C)CC3)cc2)o1	0.62
COc1ccc(-c2noc(CCC(=O)NCCCN3CCCC3)n2)cc1	1
Cc1ccc(CNC(=O)CN2C(=O)COc3ccc(C(C)(C)C)cc32)cc1	1.1
COc1ccc(Nc2cc(C(=O)N3CCN(c4ccc(F)cc4)CC3)c3ccccc3n2)c(OC)c1	0.72
COC(=O)c1cc2oc(C)cc2n1Cc1c(F)cccc1Cl	1
COCCNc1ncnc2scc(-c3ccccc3)c12	0.98

Screens deposited in PubChem by Bradner/Qi Labs at DFCI.
